SMILES strings stand for the structures. About 79,000 compounds went through this panel and 15% of them were active in at least one assay; those are over-represented in the sample as a whole. Activity calls are given as the source filed them. Rule as the data show it: active = growth inhibition above about 70%; inactive = the rest.

A short description of this assay: NCI Yeast Anticancer Drug Screen. Data for the rad50 strain (AID 155).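 Also: 0% = growth of vehicle-only cultures of the same strain.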 As to conditions: S. cerevisiae rad50 strain growth inhibition; at 50.0 µM; stronger effect = higher value. In outline: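 A DNA repair-deficient yeast mutant serves as the test organism; compound-induced growth inhibition is calculated against vehicle-treated cells.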
As for `CCOC(=O)/C=C\n1c(=O)cc(C)c2ccccc21`, the growth inhibition was 8.85% (inactive).

With `C[n+]1cc(I)cc2ccccc21`, the growth inhibition is 3.85% (inactive).

Regarding `CC(=O)Oc1cc2oc([O-])c[n+]2c2ccccc12`, the growth inhibition is 28.6% (inactive).

In the case of `N#CNc1ccccc1`, the growth inhibition was 0.05% (inactive).

As to `COC(O)C(=O)c1c2c(cc3c1CCC3)CCC2` (stereo not given), the growth inhibition is 29.1% (inactive).

Consider `C=CCCCCCCCC(O)C1C[C@H](O)C(CCCCC)O1` (stereo not given in full), for which the growth inhibition is -0.8% (inactive).

For `CCOC(=O)C1C(c2ccc(N(C)C)cc2)c2cc3c(cc2OC1(C)N1CCCC1)OCO3` (stereo not given), the growth inhibition was -13.6% (inactive).

As for `Cc1c2ccccc2nc(CSCCO)[n+]1[O-]`, the growth inhibition was -10.8% (inactive).

Consider `CNC(=O)/C=C/C1=CN2C(=O)c3ccc(C)c(O)c3NC(OC)C2C1` (stereo not given), for which the growth inhibition is 91.5% (active).

Take `COC(OC)C1(CCc2ccccc2)NC(=O)N(C)C1=O` (stereo not given): the growth inhibition is -17.4% (inactive).

Turning to `ClC(Cl)C1OCCCO1`, the growth inhibition is -32.4% (inactive).

Consider `OC(CN(C1CCCCC1)C1CCCCC1)c1ccnc2c(Cl)cc(Cl)cc12` (stereo not given), for which the growth inhibition was -21.8% (inactive).

For the compound `CC(=O)OC1CCC2(C)C(CCC3C2C(=O)C(Br)C2(C)C(C(C)=O)CCC32)C1` (stereo not given), the growth inhibition was -1.2% (inactive).

For `CCCCSc1ccc2n(C)c(-c3ccc(/C=N\NC(=O)c4ccc(C(=O)N/N=C\c5ccc(-c6c[n+]7cc(SCCCC)ccc7n6C)cc5)cc4)cc3)c[n+]2c1`, the growth inhibition is -15.8% (inactive).

Regarding `O=C(O)c1c[nH]c(=O)[nH]c1=O.[Cu+2]`, the growth inhibition was -23.9% (inactive).

As for `COc1cccc2c1OC(=O)NC2O` (stereo not given), the growth inhibition was -8.35% (inactive).

On to `COc1c(Cl)cc(Cl)c(C)c1C(C)C(=O)O` (stereo not given), for which the growth inhibition was 21.4% (inactive).

With `COc1ccc(NC(=O)Oc2ccc3c(C)cc(=O)oc3c2)c(OC)c1` (tested in a mixture with another compound), the growth inhibition is -3.7% (inactive).

For `C(=N\N=C\c1ccccc1)/c1ccccc1`, the growth inhibition was 14.7% (inactive).

Consider `COC(=O)C1CC(=O)N(C)c2sc(C)c(C)c2C1=O` (stereo not given), for which the growth inhibition is 83.9% (active).

For the compound `CC1CCCC(CCO)CC1` (stereo not given), the growth inhibition was 11.6% (inactive).

In the case of `CC(N)(C(=O)O)c1ccccc1` (stereo not given), the growth inhibition is -2.45% (inactive).

With `O=C1CC[C@@H](S(=O)(=O)c2ccccc2)[C@@H](/C=C/c2ccccc2)O1`, the growth inhibition is -26.8% (inactive).

On to `CC(=O)/C(=C\c1ccccc1)C(=O)CCN(C)C`, for which the growth inhibition is 21.9% (inactive).

For the compound `CCN(CC)C(=O)c1ccc(C(C)C)cc1`, the growth inhibition is 20.4% (inactive).

Take `O=[N+]([O-])c1ccc(OCCCCCBr)c(Cl)c1`: the growth inhibition was -1.95% (inactive).

Turning to `O=[N+]([O-])c1cc(Br)cc2c1[nH]c1nc3ccc(C(F)(F)F)cc3nc12`, the growth inhibition was 45.5% (inactive).

`O=c1cc(NC(c2ccccc2)c2ccccc2)[nH]c(=O)[nH]1`: the growth inhibition is -5.25% (inactive).

With `N#C[C@H](c1nc2ccccc2[nH]1)c1nc2ccccc2nc1Cl`, the growth inhibition is 5.5% (inactive).

Regarding `CCN(CC)CCNC(=O)c1cn2c(ccc3sc4ccccc4c(=O)c32)n1`, the growth inhibition is 70.8% (active).

In the case of `O=C(NCc1ccco1)Nc1ccccc1`, the growth inhibition is -5.8% (inactive).

In the case of `CCO[C@H]1c2cc3c(cc2[C@@H](c2cc(OC)c(OC)c(OC)c2)[C@H]2C(=O)OC[C@@H]21)OCO3`, the growth inhibition was 11.4% (inactive).

For `CC(C)/C=N\n1c(N)c(C#N)c(C#N)c1C(C)C`, the growth inhibition was -4.9% (inactive).

Take `N#CCC(=O)NCCc1c[nH]c2ccccc12`: the growth inhibition was -18.1% (inactive).

In the case of `CCOC(=O)C(C(=O)OCC)=C1c2ccccc2Oc2ccccc21`, the growth inhibition is 39.1% (inactive).

Turning to `N#CCCCCC12C3C(=O)N(c4ccccc4)C(=O)C3ON1O[C@@H]1C(=O)N(c3ccccc3)C(=O)[C@@H]12` (stereo not given in full), the growth inhibition is 43.4% (inactive).

For `O=C1c2ccccc2-c2nc(-c3ccncc3)cc3c2c1nc1ccccc13`, the growth inhibition is 25.6% (inactive).

Turning to `COc1ccccc1C(=O)N(C)c1ccc(Cl)c(C(=O)OC(C)C)c1`, the growth inhibition is 30.9% (inactive).

In the case of `Cc1cn(CCCCCCCCCCCCOc2c3occc3cc3ccc(=O)oc23)c(=O)[nH]c1=O`, the growth inhibition is 20.1% (inactive).

As for `O=CNc1ccc(Br)cc1`, the growth inhibition was -8.3% (inactive).
